This passage reports Potency results from PubChem BioAssay (Tox21).

Values joined by “and” are separate entries in the source; they are usually repeats but may differ in a detail not shown here. Equal values may be shown once. Results filed as inconclusive are left out. More than one record can exist for a structure, and the calls need not agree. Active and inactive are the calls of the source. Calls come from the whole dose curve; as a rule, active = well fitted curve in the direction sought with a large enough effect in the repeat runs; inconclusive = weak or mixed curves; inactive = no such curve, though single readings can be large; an effect the other way counts as inactive or inconclusive.

The nature of assay [1]: Human pregnane X receptor (PXR) small molecule agonists, qHTS cell viability counter screen (AID 1346977). Note: nearly all actives have a fitted effect of over 50% in size. Note: potency is the fitted concentration of half-maximal effect. The procedure, abridged: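 Viability counter screen: CellTiter-Fluor signal in PXR-Luc HepG2 cells, 24hr compound exposure, 37C, 5% CO2.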
(In general: In qHTS, concentration-response curves come from the screen itself.)

The nature of assay [2]: Caspase-3/7 induction in HepG2 cells by small molecules, qHTS assay (AID 1346978). Note: nearly all actives have a fitted effect of over 15% in size. Note: potency is the fitted concentration of half-maximal effect. The procedure, abridged: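 Wild-type HepG2 cells (2,000/well) were settled 5 h at 37 C, 5% CO2, then exposed to compounds in DMSO for 17 h. Caspase-3/7 activity was read by luminescence 30 min after adding Caspase-Glo 3/7 reagent at room temperature.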
Assay [3] can be described thus: Caspase-3/7 induction in CHO-K1 cells by small molecules, qHTS cell viability counter screen (AID 1346979). Note: nearly all actives have a fitted effect of over 35% in size. Note: potency is the fitted concentration of half-maximal effect. In a few lines: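 Viability readout by fluorescence (CellTiter-Fluor) on wild-type CHO-K1 cells exposed for 16hr at 37C and 5% CO2 to compounds delivered in DMSO; reagent incubated 1hr before reading.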
Assay [4] in a line: Caspase-3/7 induction in CHO-K1 cells by small molecules, qHTS assay (AID 1346980). Note: nearly all actives have a fitted effect of over 15% in size. In a few lines:
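Wild-type cells were seeded at 1,500 per well and settled 5 hr at 37 C, 5% CO2, then exposed to DMSO-dissolved compounds for 17 hr. Caspase-Glo 3/7 reagent was added, and luminescence was read after 30min at room temperature.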

Assay [5] is described as follows: Caspase-3/7 induction in HepG2 cells by small molecules, qHTS cell viability counter screen (AID 1346981). Note: nearly all actives have a fitted effect of over 30% in size. Note: potency is the fitted concentration of half-maximal effect. The procedure, abridged: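 Cell viability is measured as a cytotoxicity counter screen alongside the Caspase-Glo 3/7 readout in identical wells. Wild-type HepG2 cells are treated with test compounds for 16 hr at 37 C before CellTiter-Fluor addition and a 1-hr incubation.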

Assay [6] concerns the target Nuclear receptor subfamily 1 group I member 2 (Homo sapiens) (UniProt O75469). Description: Human pregnane X receptor (PXR) small molecule agonists, qHTS assay (AID 1346982). Note: nearly all actives have a fitted effect of over 35% in size. Note: potency is the fitted concentration of half-maximal effect. In a few lines: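 Cells: HepG2 stably carrying PXR-Luc. Medium held 5% charcoal-stripped FBS. Compounds in DMSO added after 5 hr plating, incubated 24 hr, then luminescence quantified with ONE-Glo.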

Assay [7] addresses Cytochrome P450 2C19 (Homo sapiens) (UniProt P33261). Description: Cytochrome P450 Family 2 Subfamily C Member 19 (CYP2C19) small molecule antagonists: luciferase reporter qHTS assay (AID 1671197). Note: nearly all actives have a fitted effect of over 65% in size. Note: potency is the fitted concentration of half-maximal effect. The procedure, abridged: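 CYP2C19 P450-Glo, 1536-well qHTS. Cpd + enzyme/proluciferin substrate 10 min RT; + NADPH regen, 37C 1 h; stop with luciferin detection reagent, 20 min RT, luminescence (RLU). Pos ctrl ketoconazole.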
(In general: A reporter such as luciferase makes a cellular process visible.)

Assay [8] concerns the target Cytochrome P450 1A2 (Homo sapiens) (UniProt P05177). The assay is described as follows: Cytochrome P450 Family 1 Subfamily A Member 2 (CYP1A2) small molecule antagonists: luciferase reporter qHTS assay (AID 1671199). Note: nearly all actives have a fitted effect of over 50% in size. Note: potency is the fitted concentration of half-maximal effect. In a few lines:
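Compounds were incubated with CYP1A2 and a luminogenic proluciferin substrate for 10 min at room temperature before the reaction was started with NADPH regeneration solution. After 1 h, detection reagent was added and light output, proportional to CYP activity, was recorded.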

In assay [9] the target is Voltage-gated inwardly rectifying potassium channel KCNH2 (Homo sapiens) (UniProt Q12809). Description: Human Ether-a-go-go-Related Gene (hERG) channel small molecule antagonists: fluorescence cell-based qHTS assay (AID 1671200).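 Note: hERG-expressing U2OS cells given a thallium stimulus after FluxOR II dye loading; series mostly up to about 77 µM; nearly all actives have a fitted effect of over 50% in size.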 In a few lines:
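Thallium served as the potassium surrogate; its influx into dye-loaded U2OS cells carrying the channel was measured by fluorescence over 2 min.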
For orientation: hERG is a cardiac potassium channel; its block is linked to QT prolongation.

For assay [10], the target named is Cytochrome P450 3A4 (Homo sapiens) (UniProt P08684). Description: Cytochrome P450 Family 3 Subfamily A Member 4 (CYP3A4) small molecule antagonists: luciferase reporter qHTS assay (AID 1671201). Note: nearly all actives have a fitted effect of over 50% in size. Note: potency is the fitted concentration of half-maximal effect. The procedure, abridged: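 Relative luminescence units after 20 min with luciferin detection reagent served as read-out. Beforehand, CYP3A4 turned over a proluciferin substrate for 1 h at room temperature with NADPH regeneration, following 10 min compound preincubation.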

Assay [11] concerns the target Cytochrome P450 2C9 (Homo sapiens) (UniProt P11712). The assay is described as follows: Cytochrome P450 Family 2 Subfamily C Member 9 (CYP2C9) small molecule antagonists: luciferase reporter qHTS assay (AID 1671198). Note: nearly all actives have a fitted effect of over 50% in size. Note: potency is the fitted concentration of half-maximal effect. In a few lines: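 CYP2C9 activity was measured with a P450-Glo proluciferin substrate. Enzyme–substrate mix was held with compound for 10 min at room temperature, then NADPH regeneration solution was added for 1 h at 37C. Luciferin product was read as luminescence.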

In assay [12] the target is Nuclear receptor subfamily 1 group I member 2 (Rattus norvegicus) (UniProt Q9R1A7). Description: Rat pregnane X receptor (rPXR) activation by small molecules, qHTS assay (AID 1346983). Note: potency is the fitted concentration of half-maximal effect; nearly all actives have a fitted effect of over 20% in size. The note with it: rPXR luciferase reporter cells, One-Glo luminescence, 24 h; max activation: stronger effect = higher value. In a few lines: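 Cell-based rPXR luciferase reporter assay, 2,000 cells per well, rested 5hr at 37 C before compound addition in DMSO, then 24 hr at 37 C. One-Glo reagent was added and luminescence read after 30 min at room temperature.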

Assay [13] has as its target Cytochrome P450 2D6 (Homo sapiens) (UniProt P10635). Description: Cytochrome P450 Family 2 Subfamily D Member 6 (CYP2D6) small molecule antagonists: luciferase reporter qHTS assay (AID 1671196). In a few lines: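 Enzyme and proluciferin substrate were first combined with test chemical for 10 min at room temperature. Adding NADPH regeneration solution started a 1 h reaction, stopped with luciferin detection reagent and read by luminescence 20 min later.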

Chain of Cytochrome P450 3A4 (Homo sapiens) (P08684 whole entry, looked up): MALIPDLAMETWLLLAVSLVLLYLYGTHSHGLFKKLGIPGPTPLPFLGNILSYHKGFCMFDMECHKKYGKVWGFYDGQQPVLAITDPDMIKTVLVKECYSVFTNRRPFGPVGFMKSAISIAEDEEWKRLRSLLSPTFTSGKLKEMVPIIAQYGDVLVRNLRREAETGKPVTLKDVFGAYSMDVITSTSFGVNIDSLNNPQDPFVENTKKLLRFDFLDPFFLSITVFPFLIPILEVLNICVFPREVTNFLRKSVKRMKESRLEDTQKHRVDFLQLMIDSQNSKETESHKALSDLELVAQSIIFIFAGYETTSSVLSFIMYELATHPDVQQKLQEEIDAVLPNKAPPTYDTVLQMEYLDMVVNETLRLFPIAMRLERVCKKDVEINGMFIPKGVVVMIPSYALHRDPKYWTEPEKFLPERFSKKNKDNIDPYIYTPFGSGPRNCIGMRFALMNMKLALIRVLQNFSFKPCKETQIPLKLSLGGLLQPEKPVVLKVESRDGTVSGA
Chain of Cytochrome P450 1A2 (Homo sapiens) (P05177 whole entry, looked up): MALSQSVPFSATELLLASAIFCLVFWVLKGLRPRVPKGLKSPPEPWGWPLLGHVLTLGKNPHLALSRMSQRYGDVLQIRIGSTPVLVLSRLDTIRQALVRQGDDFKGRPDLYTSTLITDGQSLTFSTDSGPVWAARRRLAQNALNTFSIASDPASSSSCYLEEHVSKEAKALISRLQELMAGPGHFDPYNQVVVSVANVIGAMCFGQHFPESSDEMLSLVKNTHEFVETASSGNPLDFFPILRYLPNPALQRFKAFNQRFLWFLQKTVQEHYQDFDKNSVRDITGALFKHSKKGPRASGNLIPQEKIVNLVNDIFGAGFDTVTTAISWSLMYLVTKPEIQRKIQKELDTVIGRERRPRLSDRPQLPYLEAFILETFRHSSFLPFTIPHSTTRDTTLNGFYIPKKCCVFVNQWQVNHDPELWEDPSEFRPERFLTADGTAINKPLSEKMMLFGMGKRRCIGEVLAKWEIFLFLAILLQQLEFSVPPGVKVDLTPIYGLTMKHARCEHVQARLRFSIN
Chain of Cytochrome P450 2C19 (Homo sapiens) (P33261 whole entry, looked up): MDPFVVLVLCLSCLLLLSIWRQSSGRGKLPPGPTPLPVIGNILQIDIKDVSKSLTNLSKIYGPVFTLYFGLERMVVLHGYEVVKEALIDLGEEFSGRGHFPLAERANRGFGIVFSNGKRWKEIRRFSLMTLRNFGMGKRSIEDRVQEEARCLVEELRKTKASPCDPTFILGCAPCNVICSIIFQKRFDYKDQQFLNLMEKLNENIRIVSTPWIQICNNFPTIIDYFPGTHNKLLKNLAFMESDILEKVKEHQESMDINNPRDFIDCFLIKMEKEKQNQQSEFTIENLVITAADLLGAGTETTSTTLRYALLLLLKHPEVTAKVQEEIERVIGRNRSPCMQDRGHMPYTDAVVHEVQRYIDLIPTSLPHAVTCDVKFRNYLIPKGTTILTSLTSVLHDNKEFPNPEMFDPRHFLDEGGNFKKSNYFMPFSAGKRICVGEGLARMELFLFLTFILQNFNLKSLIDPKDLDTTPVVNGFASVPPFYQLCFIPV
Chain of Voltage-gated inwardly rectifying potassium channel KCNH2 (Homo sapiens) (Q12809 whole entry, looked up): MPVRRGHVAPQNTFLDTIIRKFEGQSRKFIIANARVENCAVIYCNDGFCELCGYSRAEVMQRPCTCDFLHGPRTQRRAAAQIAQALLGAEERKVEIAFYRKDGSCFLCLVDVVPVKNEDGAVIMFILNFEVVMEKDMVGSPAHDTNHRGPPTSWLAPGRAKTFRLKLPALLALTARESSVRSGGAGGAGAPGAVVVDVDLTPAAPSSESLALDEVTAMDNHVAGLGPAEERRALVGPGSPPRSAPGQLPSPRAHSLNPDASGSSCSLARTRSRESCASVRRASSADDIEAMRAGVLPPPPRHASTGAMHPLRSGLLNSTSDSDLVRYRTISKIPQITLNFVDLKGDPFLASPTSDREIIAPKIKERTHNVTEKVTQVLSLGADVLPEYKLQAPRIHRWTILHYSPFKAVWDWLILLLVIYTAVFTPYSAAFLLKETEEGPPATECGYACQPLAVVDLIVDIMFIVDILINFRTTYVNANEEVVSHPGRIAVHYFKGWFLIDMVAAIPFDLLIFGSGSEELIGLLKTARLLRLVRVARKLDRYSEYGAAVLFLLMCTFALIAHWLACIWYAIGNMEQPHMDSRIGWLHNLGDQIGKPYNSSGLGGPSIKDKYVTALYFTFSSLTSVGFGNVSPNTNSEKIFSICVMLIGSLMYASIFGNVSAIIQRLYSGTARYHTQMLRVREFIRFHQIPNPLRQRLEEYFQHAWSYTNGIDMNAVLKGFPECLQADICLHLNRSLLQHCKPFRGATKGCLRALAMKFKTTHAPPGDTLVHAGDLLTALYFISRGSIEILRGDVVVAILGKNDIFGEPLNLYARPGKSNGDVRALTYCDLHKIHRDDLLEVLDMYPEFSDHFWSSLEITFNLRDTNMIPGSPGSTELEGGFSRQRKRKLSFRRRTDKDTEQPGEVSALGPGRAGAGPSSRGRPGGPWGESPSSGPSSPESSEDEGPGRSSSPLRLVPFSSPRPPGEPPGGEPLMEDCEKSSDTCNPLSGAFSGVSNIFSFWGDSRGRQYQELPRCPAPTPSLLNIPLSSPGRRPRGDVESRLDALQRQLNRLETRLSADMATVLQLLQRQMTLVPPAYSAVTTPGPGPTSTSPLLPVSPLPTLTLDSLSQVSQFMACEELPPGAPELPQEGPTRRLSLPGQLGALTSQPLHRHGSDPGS
Chain of Nuclear receptor subfamily 1 group I member 2 (Homo sapiens) (O75469 whole entry, looked up): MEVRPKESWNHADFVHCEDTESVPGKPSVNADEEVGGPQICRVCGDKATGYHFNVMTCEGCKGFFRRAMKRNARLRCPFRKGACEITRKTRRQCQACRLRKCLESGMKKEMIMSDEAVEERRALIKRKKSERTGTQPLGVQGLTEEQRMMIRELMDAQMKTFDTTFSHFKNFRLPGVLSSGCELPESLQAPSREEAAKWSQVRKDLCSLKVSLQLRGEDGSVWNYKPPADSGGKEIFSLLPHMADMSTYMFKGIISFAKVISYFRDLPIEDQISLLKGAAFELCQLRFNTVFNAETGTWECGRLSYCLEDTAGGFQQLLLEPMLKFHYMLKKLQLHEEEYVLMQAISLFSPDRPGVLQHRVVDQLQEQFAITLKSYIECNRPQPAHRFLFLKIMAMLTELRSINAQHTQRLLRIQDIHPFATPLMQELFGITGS
Chain of Cytochrome P450 2C9 (Homo sapiens) (P11712 whole entry, looked up): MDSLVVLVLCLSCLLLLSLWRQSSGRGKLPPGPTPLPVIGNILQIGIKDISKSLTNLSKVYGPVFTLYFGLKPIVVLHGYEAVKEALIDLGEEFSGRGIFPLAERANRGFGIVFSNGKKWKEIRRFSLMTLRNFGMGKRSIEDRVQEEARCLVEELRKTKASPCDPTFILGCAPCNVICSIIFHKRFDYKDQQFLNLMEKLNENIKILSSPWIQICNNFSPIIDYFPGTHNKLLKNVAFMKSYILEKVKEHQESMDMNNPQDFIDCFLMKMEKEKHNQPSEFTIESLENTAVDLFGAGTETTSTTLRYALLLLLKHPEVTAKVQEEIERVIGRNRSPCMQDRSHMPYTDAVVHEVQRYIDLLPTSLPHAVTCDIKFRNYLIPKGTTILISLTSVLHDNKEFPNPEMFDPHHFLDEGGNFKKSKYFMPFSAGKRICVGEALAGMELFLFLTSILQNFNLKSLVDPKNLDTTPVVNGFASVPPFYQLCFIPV
Chain of Cytochrome P450 2D6 (Homo sapiens) (P10635 whole entry, looked up): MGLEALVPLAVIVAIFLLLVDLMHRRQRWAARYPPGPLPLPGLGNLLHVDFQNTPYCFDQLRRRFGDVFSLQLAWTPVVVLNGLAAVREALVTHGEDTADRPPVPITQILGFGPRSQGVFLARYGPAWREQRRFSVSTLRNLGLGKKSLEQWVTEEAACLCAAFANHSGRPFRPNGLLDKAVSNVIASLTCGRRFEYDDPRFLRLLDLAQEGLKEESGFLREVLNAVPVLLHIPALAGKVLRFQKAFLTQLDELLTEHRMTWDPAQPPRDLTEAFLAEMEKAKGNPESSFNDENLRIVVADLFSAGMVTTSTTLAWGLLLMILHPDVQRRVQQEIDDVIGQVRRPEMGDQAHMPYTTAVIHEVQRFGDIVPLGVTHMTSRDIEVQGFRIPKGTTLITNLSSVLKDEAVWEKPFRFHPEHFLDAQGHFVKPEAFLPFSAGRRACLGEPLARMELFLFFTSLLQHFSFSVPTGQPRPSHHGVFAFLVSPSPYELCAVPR
Chain of Nuclear receptor subfamily 1 group I member 2 (Rattus norvegicus) (Q9R1A7 whole entry, looked up): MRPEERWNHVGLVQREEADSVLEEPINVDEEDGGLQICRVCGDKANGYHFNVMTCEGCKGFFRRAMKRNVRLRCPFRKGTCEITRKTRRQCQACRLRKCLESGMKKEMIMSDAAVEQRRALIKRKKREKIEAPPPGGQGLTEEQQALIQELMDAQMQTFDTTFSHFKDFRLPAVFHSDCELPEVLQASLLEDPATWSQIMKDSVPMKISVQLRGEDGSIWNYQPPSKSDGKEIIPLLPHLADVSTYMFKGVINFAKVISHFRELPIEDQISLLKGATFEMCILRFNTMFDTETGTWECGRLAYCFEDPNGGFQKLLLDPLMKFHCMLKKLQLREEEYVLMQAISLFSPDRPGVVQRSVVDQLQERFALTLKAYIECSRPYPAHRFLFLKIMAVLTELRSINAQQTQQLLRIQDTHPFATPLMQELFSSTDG

For `CC(C)=CCO`, the Potency entry in assay [1], in [2], in [3], in assay [4], in assay [5] and in assay [7] was “inactive” throughout. Moreover, the Potency result in [8], in [9] and in assay [10] was “inactive” each time. The Potency in assay [6] is 62.6 µM (active) and inactive.

`COC(=O)C(C)Oc1ccc(Oc2ncc(C(F)(F)F)cc2Cl)cc1` (configuration not stated): the Potency entry in assay [1], in assay [2], in assay [3], in [4], in assay [5] and in assay [11] was “inactive” each time. In addition, the Potency entry in assay [10] was “inactive”. In addition, the Potency in assay [6] was 61.9 µM (active) and 61.1 µM (active); in assay [7], 40.4 µM (active) and 39.9 µM (active).

As to `C=C[C@@]1(C)CC(=O)[C@]2(O)[C@@]3(C)[C@@H](O)CCC(C)(C)[C@@H]3[C@H](O)[C@H](OC(C)=O)[C@@]2(C)O1`, the Potency entry in assay [1], in [2], in assay [4], in assay [5], in assay [8] and in assay [9] was “inactive” in each case. Further, the Potency in assay [3] is 68.6 µM (active); in [12], 5.01 µM (active); in assay [7], 39.9 µM (active).

For `COC(=O)CC(=O)OC`, the Potency result in [1], in assay [2], in assay [3], in assay [4], in assay [5] and in [11] was “inactive” throughout. For the same compound, the Potency result in assay [8] and in assay [9] was “inactive” throughout. For the same compound, the Potency in assay [6] was 56.7 µM (active) and inactive; in assay [7] it was 41.6 µM (active) and inactive; in assay [10], “inactive and 63.3 µM (active)”.

For the compound `NCCS(=O)(=O)O`, the Potency entry in [1], in [2], in assay [4], in [5] and in [9] was “inactive” each time. Besides, the Potency in assay [3] was 28.4 µM (active) and inactive.

Consider `c1ccc2ncccc2c1`, for which the Potency result in assay [1], in assay [2], in [3], in [4], in assay [5] and in assay [6] was “inactive” in each case. Further, the Potency entry in assay [7], in assay [9] and in assay [10] was “inactive” in each case. The Potency result in [8] was “inactive and 35.6 µM (active)”.

Take `Nc1ccc2c(O)cc(S(=O)(=O)O)cc2c1`: the Potency in assay [1] was 28.2 µM (active) and 21.7 µM (active); in assay [3], 48.6 µM (active) and 19.3 µM (active); in assay [5], 27.3 µM (active) and 21.7 µM (active); in [6], 30.7 µM (active); in [13], 35.6 µM (active) and 71 µM (active); in [7], 79.8 µM (active) and 50.2 µM (active). Moreover, the Potency in [11] was 71 µM (active). Further, the Potency entry in [2], in assay [4], in assay [8], in assay [9] and in assay [10] was “inactive” throughout.

Turning to `c1ccc2c(c1)ccc1ncccc12`, the Potency result in assay [1], in [2], in assay [3], in assay [4], in assay [5] and in assay [11] was “inactive” in each case. Moreover, in [9], the Potency result was “inactive”. Also, the Potency was 60.7 µM (active) and 61.1 µM (active) in assay [6]; 35.3 µM (active) and 79.6 µM (active) in assay [7]; 4.45 µM (active) and 7.1 µM (active) in assay [8]; 62.8 µM (active) in assay [10].

As to `O=C(CCCN1CCC(O)(c2ccc(Cl)cc2)CC1)c1ccc(F)cc1`, the Potency was 54.5 µM (active) and inactive in assay [2]; 61.1 µM (active) and inactive in assay [3]; 48.6 µM (active) and inactive in assay [5]. Further, the Potency result in assay [4] is “inactive”.
